For part of these data: Potency and affinity values are given separately.

Experiment [1] concerns Staphylococcus aureus. Put plainly: Antibacterial activity against Staphylococcus aureus MRSA ATCC 43300 (CO-ADD:GP_020); MIC in CAMBH media using NBS plates, by Resazurin F(560/590). Type of experiment: functional. Conditions: Concentration 20 uM, ASSAY_TEST Inhibition of Bacterial Growth, detection method Resazurin, Fluorescence (ex560/em590), MEDIA CAMHB, plate type 384well, CORNING #3640, time 18 hr. (Resazurin is reduced to fluorescent resorufin, in cell work by metabolically active cells.)

Experiment [2] deals with Acinetobacter baumannii. Kind of experiment: Antibacterial activity against Acinetobacter baumannii ATCC 19606 (CO-ADD:GN_034); MIC in CAMBH media using NBS plates, by Resazurin F(560/590). Conditions: Concentration 20 uM, ASSAY_TEST Inhibition of Bacterial Growth, detection method Resazurin, Fluorescence (ex560/em590), MEDIA CAMHB, plate type 384well, CORNING #3640, time 18 hr. Type of experiment: functional.

For experiment [3], the system named is Escherichia coli. Kind of experiment: Antibacterial activity against Escherichia coli ATCC 25922 (CO-ADD:GN_001); MIC in CAMBH media using NBS plates, by Resazurin F(560/590). Conditions: Concentration 20 uM, ASSAY_TEST Inhibition of Bacterial Growth, detection method Resazurin, Fluorescence (ex560/em590), MEDIA CAMHB, plate type 384well, CORNING #3640, time 18 hr. The format is functional.

Experiment [4] relates to Klebsiella pneumoniae. Conditions: Concentration 20 uM; ASSAY_TEST Inhibition of Bacterial Growth; detection method Absorption (OD600); MEDIA CAMHB; plate type 384well; NBS; CORNING #3640; time 18 hr.
The subject of experiment [5] is Candida albicans. Conditions: 20 µM.
In experiment [6] the test system is Cryptococcus neoformans. Conditions: Concentration 20 uM; ASSAY_TEST Inhibition of Fungal Growth; detection method Resazurin; Absorption (OD600-OD570); plate type 384well; NBS; CORNING #3640.

As to `Oc1cccc2cnccc12`, the Inhibition (usually the relative decrease from the control value, in per cent) in experiment [1] is -5.81%; in experiment [2] it was 3.26%; in experiment [3], 3.71%; in experiment [4] it was 12.61%; in experiment [5], 1%; in experiment [6], 3.35%.

With `Nc1ncnc2c1cnn2C1CCCCC1`, the Inhibition was -0.45% in experiment [1]; -2.92% in experiment [2]; -6.81% in experiment [3]; 9% in experiment [4]; 1.58% in experiment [5]; -3.99% in experiment [6].

For `O=C(COc1ccc([N+](=O)[O-])cc1Cl)N1CCOCC1`, the Inhibition in experiment [1] is 2.54%; in experiment [2] it was 4.52%; in experiment [3] it was 6.72%; in experiment [4] it was 6.01%; in experiment [5], -1.21%; in experiment [6] it was -16.6%.

For `COc1ccc2c(c1)c1ccc3c(c1n2C)C(=O)C=CC3=O`, the Inhibition is -28.89% in experiment [1]; 3.5% in experiment [2]; -18.56% in experiment [3]; 4.14% in experiment [4]; 7% in experiment [5]; 0.4% in experiment [6].

With `Cc1cc(NC(=O)Nc2cc(F)ccc2F)no1`, the Inhibition was -1.77% in experiment [1]; -0.21% in experiment [2]; 10.41% in experiment [3]; 7.53% in experiment [4]; 2.67% in experiment [5]; -5.29% in experiment [6].

With `COc1ccc(C(=O)O)nc1C`, the Inhibition in experiment [1] is -3.26%; in experiment [2] it was -9.48%; in experiment [3], 11.67%; in experiment [4] it was 7.05%; in experiment [5], -1.1%; in experiment [6] it was -14%.

`Cc1ccc(NC(=O)N2CCN(C)CC2)cc1NC(=O)N1CCN(C)CC1`: the Inhibition in experiment [1] is 2.62%; in experiment [2], 1.03%; in experiment [3], -22.66%; in experiment [4], 4.06%; in experiment [5], 0.95%; in experiment [6], 29.46%.

For the molecule `COc1cc(C(=O)C(=O)c2ccc(O)c(OC)c2)ccc1O`, the Inhibition is -3.81% in experiment [1]; -13.36% in experiment [2]; 16.47% in experiment [3]; 8.6% in experiment [4]; 1.86% in experiment [5]; -17.88% in experiment [6].

In the case of `Cc1ccc(S(=O)(=O)CCOC(=O)CNC(=O)OCc2ccccc2)cc1`, the Inhibition is 0.28% in experiment [1]; 8.19% in experiment [2]; 0.72% in experiment [3]; 12.65% in experiment [4]; 2.97% in experiment [5]; -8.5% in experiment [6].

Regarding `CSc1nc2cc(S(=O)(=O)N3CCCCC3)ccc2s1`, the Inhibition in experiment [1] was 2.12%; in experiment [2] it was 9.92%; in experiment [3], -7.83%; in experiment [4], 10.24%; in experiment [5] it was 7.84%; in experiment [6], 2.72%.

Regarding `CCOC(=O)Nc1ccc(C(=O)/C=C/c2ccccc2)cc1`, the Inhibition in experiment [1] was 8.55%; in experiment [2], 3.76%; in experiment [3], -2.1%; in experiment [4], 17.43%; in experiment [5], 6.26%; in experiment [6], -5.25%.

On to `C=CCNC(=O)C1COc2ccccc2O1` (stereo not drawn), for which the Inhibition in experiment [1] was -8.47%; in experiment [2] it was -14.67%; in experiment [3], 0.51%; in experiment [4], 7.35%; in experiment [5], 1.99%; in experiment [6], -7.01%.

For `N=C(N)NC(=S)Nc1ccc(Cl)cc1`, the Inhibition in experiment [1] is 29.08%; in experiment [2], 3.91%; in experiment [3], 19.57%; in experiment [4] it was 9.15%; in experiment [5], 20%; in experiment [6] it was -7.26%.

For `CN(C)Cc1cc(C(F)(F)F)ccc1C(O)(c1ccccc1)c1ccccc1`, the Inhibition was 9.65% in experiment [1]; 13.38% in experiment [2]; 9.52% in experiment [3]; 10.99% in experiment [4]; -1.43% in experiment [5]; -9.44% in experiment [6].

Regarding `CSc1cccc(NC(=O)Nc2nc3c(C)cccc3s2)c1`, the Inhibition in experiment [1] is -3.9%; in experiment [2], 2.69%; in experiment [3], 8.83%; in experiment [4], 7.86%; in experiment [5], -0.92%; in experiment [6] it was -2.59%.

Take `N#CCCCCN1CCCC1`: the Inhibition in experiment [1] is 4.35%; in experiment [2], -8.73%; in experiment [3] it was 3.27%; in experiment [4], 18.95%; in experiment [5] it was -1.32%; in experiment [6], -2.95%.

For the molecule `O=C(O)/C=C/C(=O)Nc1cccc2cccnc12`, the Inhibition in experiment [1] was 36.64%; in experiment [2], -0.12%; in experiment [3], 28.31%; in experiment [4] it was 7.62%; in experiment [5], 8.39%; in experiment [6], 9.5%.

`CCNc1nc(Cl)nc(-c2cn(-c3ccccc3)c3ccccc23)n1`: the Inhibition is 17.23% in experiment [1]; 12.81% in experiment [2]; 4.37% in experiment [3]; 13.6% in experiment [4]; 0.17% in experiment [5]; -5.12% in experiment [6].

On to `CC1(C)CC2(C)OC2C2(C1)N=N/C(=N/c1ccccc1)O2` (stereo not drawn), for which the Inhibition in experiment [1] is 27.69%; in experiment [2], -0.3%; in experiment [3], 4.99%; in experiment [4], 7.34%; in experiment [5] it was -0.47%; in experiment [6] it was -10.74%.

Consider `CN1CCC(=C(c2ccc(Cl)cc2)c2ccccn2)CC1.O=C(O)/C=C\C(=O)O` [CYCLIRAMINE MALEATE], for which the Inhibition was 6.43% in experiment [1]; -10.18% in experiment [2]; 9.66% in experiment [3]; 13.03% in experiment [4]; 1.65% in experiment [5]; -5.61% in experiment [6].

In the case of `COc1c(O)ccc2c1CN1CCc3cc4c(cc3C1C2)OCO4` (stereo not drawn), the Inhibition in experiment [1] was 12.64%; in experiment [2] it was 10.47%; in experiment [3] it was 3.09%; in experiment [4] it was 10.21%; in experiment [5], -2.64%; in experiment [6] it was -12.68%.

For `Cn1c(=O)c2nc(CNc3ccc(C(=O)O)cc3)[nH]c2n(C)c1=O`, the Inhibition in experiment [1] is -13.67%; in experiment [2], 2.67%; in experiment [3], -18.91%; in experiment [4], 4.5%; in experiment [5], 2.41%; in experiment [6], 17.72%.

For the molecule `CNC(=O)Nc1ccc(S(N)(=O)=O)cc1`, the Inhibition was -4.03% in experiment [1]; 14.32% in experiment [2]; -4.85% in experiment [3]; 19.46% in experiment [4]; 3.31% in experiment [5]; 0.61% in experiment [6].

(Values after ChEMBL document CHEMBL4296182, “CO-ADD screening of NIH NCI Diversity Set V”.)
